Bioassay records (PubChem BioAssay)
FLuc counter: counter-screen for miR-21 project: firefly luciferase inhibitors or activators | P08659 | Potency, µM (top dose mostly 57.5 µM), for the others: top-dose activity change, negative = inhibition, hits mostly inhibitors | 360,000 compounds, 6.9% hits | purified FLuc, Km substrates, luminescence inhibition | AID 588342;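 further: plate controls were vehicle for no effect and reference inhibitor for full effect; nearly all actives have a fitted effect of over 55% in size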
Target sequence (P08659 whole entry, looked up): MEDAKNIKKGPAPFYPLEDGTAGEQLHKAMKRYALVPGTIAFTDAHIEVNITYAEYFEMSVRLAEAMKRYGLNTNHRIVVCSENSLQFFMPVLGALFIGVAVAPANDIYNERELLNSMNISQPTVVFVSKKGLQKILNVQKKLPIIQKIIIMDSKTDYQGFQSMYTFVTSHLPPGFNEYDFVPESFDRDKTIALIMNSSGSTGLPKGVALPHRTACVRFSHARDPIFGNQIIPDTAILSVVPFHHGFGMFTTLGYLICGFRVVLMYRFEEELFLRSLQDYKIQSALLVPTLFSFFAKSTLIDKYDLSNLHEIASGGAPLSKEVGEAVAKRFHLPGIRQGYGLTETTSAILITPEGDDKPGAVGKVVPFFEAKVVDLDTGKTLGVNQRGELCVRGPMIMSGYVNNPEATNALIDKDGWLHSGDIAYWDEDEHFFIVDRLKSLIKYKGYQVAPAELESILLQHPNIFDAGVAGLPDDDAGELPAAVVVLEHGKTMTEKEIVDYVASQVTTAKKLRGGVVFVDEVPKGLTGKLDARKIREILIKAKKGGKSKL
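Purified P. pyralis luciferase, 10 nM final, with Km-level 10 uM D-luciferin and 10 uM ATP in 50 mM Tris acetate pH 7.5, 10 mM Mg acetate, 0.01% Tween-20, 0.05% BSA; 6-point qHTS titration about 60 µM downward; luminescence read.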
ELG1 DNA repair: blocks ELG1-dependent DNA repair in HEK293T cells; HEK293T ELG1-luciferase reporter, luminescence, 16 h; DNA damage induced by 5-fluorouridine; Potency, µM (doses to about 46.1 µM), without a hit: at the highest dose activity change, negative = inhibition, actives largely listed as inhibitors; 330,000 compounds, 2.3% hits; further: on the % scale 0 is the no-effect control and ±100 the full control effect; nearly all actives have a fitted effect of over 55% in size
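Step one: seed 2,000 cells per well. Step two: pin-transfer compound or DMSO alongside 5-fluorouridine. Step three: incubate 16 hr, 37 °C, 5% CO2. Step four: add ONE-Glo, wait 30 min, read luminescence.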
NPC1 promoter act: NPC1 promoter activation; 320,000 compounds, 2.4% hits; AID 485313; Potency, µM (series often up to 9.22 µM), inactives show at the highest dose activation, most hits filed as activators; Huh7 NPC1 promoter luciferase reporter, 24 h; further: % of control where 0% means no effect; nearly all actives have a fitted effect of over 60% in size
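Luciferase expression driven by the NPC1 promoter was measured in stably transfected Huh7 cells after a 24 h compound incubation, using a luciferase reagent and a luminescence read.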
ELG1 genotox: genotoxicity induction in ELG1-luciferase HEK293T cells; HEK293T ELG1-luciferase reporter, luminescence, 16 h; Potency, µM (titrated, usually from 46 µM), inactives show at the top dose activity change, positive = activation, actives largely listed as activators; 330,000 compounds, 1.3% hits; AID 504466; further: % of control where 0% means no effect; nearly all actives have a fitted effect of over 60% in size
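Genotoxic stress is detected as increased luminescence from luciferase-tagged ELG1 in HEK293T cells, measured with ONE-Glo after a 16 hr treatment at 37 °C.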
Rab9 prom act: activators of Rab9 promoter. Potency, µM (top dose mostly 9.22 µM), for inactives: at the highest dose activation, negative = inhibition, actives largely listed as activators. 320,000 compounds, 2.8% hits. AID 485297. Huh7 Rab9 promoter-luciferase reporter, luminescence, 24 h; further: % of control where 0% means no effect; nearly all actives have a fitted effect of over 60% in size
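Steps: seed 1500 Huh7 Rab9-luc cells per well, rest 2 h at 37 °C; add compound in DMSO; incubate 24 h; add luciferase reagent, 10 min ambient; read luminescence.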
SMN2 splice enh: increases expression of the SMN2 splice variant; HEK293 SMN2-luciferase splicing reporter, luminescence, 30-36 h; Potency, µM (titrated, usually from 46.1 µM), inactives show top-dose activity change, positive = activation, hits mostly activators; 210,000 compounds, 2.8% hits; AID 1458; further: % of control where 0% means no effect; nearly all actives have a fitted effect of over 55% in size
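qHTS luciferase splicing reporter: luminescence rises when SMN2 exon 7 is included in transfected HEK293 cells. Compound exposure lasted 30-36 h at 37C, with 4.5 mM final sodium butyrate as control, followed by a ONE-Glo read.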
* hit, by the source's call; ? = inconclusive; / = no result given; [ ] = another dose, or the depositor's remark. Compounds with a hit are over-represented: about 9.2% of the library has one in this group of screens. The call rests on the fitted dose curve; in most records, active means well fitted curve in the direction sought with a large enough effect; inconclusive means small, poorly fitted or top-dose-only effect, or another doubt; inactive means no such curve, though single readings can be large; an effect the other way counts as inactive or inconclusive. Potency means the concentration at half of the fitted maximal effect.

SMILES	FLuc counter	ELG1 DNA repair	NPC1 promoter act	ELG1 genotox	Rab9 prom act	SMN2 splice enh
Cc1ccc(Nc2ncccc2C(=O)O)cc1C	16.9µM*	?	?	?	?	19.1%
COc1cc(/C=N\NC(=O)c2ccc(-c3ccccc3)cc2)cc(Br)c1O	10.7µM*	-23.4%	-0.1%	-10.6%	4.9%	/
O=C(N/N=C/C=N/NC(=O)c1ccco1)c1ccco1	-14.6%	-12.2%	-0.5%	-11.7%	1.1%	/
O=C(COc1ccc2ccccc2c1)Nc1nccs1	0.601µM*	?	0.501µM*	?	0.355µM*	/
O=C(Nc1cccnc1)c1cccs1	1.0%	?	-23.8%	-0.2%	-4.5%	8.91µM*
COc1ccccc1/C=C/C(=O)c1c2c(c(C)[nH]c1=O)CCCC2	-7.5%	18.4µM*	0.1%	-4.8%	-30.1%	-54.2%
COc1ccc(C(=O)COC(=O)CCn2nnc(-c3cccc(O)c3OC)n2)cc1	9.53µM*	-0.1%	-1.3%	11.5%	4.4%	-0.8%
Nc1ccc(-c2nc3ccc(C(=O)O)cc3s2)cc1	0.213µM*	?	-38.9%	?	-43.0%	/
O=C(NCC1CCCO1)c1cc(-c2ccncc2)nc2ccccc12 (stereo unspecified)	0.5%	0.6%	-1.6%	-1.2%	1.6%	/
CN(C)C/C=C(/c1ccc(Br)cc1)c1cccnc1	/	/	0.3%[46.1 µM]	/	-6.3%[46.1 µM]	-59.3%
CCn1cc([N+](=O)[O-])c(C(=O)Nc2ccc3c(c2)OCCO3)n1	19µM*	?	?	?	?	?
Cc1ccc(S(=O)(=O)CCC(=O)OCC(=O)NCC(=O)Nc2c(C)cc(C)cc2C)cc1	3.4%	14.5%	5.7%	-3.3%	-0.5%	/
CCOc1ccc(OCc2ccc(C(=O)N3CCCC3)o2)cc1	?	11.6%	?	6.4%	5.2%	7.1%
COc1ccc(C(=O)CSc2nnc(-c3ccco3)n2C)cc1	-14.6%	3.3%	0.7%	3.5%	-1.7%	-12.6%
O=C(c1ccc(-c2ccc([N+](=O)[O-])cc2Cl)o1)N1CCOCC1	16.9µM*	?	27.6%	?	?	?
CSc1nsc(SCC(=O)Nc2ccc(C(C)=O)cc2)n1	21.3µM*	?	24.3%	8.2µM*	15.3%	12.6µM*
CCOc1ccccc1CNC(=O)c1ccc(Cn2c(=O)c3cccn3c3cccnc32)cc1	-9.2%	/	/	/	/	/
CC(C)(C)c1ccc(Oc2ncccc2NC(=O)c2cccs2)cc1	-16.1%	?	1.0%	-7.2%	8.0%	/
COc1ccc(-n2nc(C(=O)NCC(=O)Nc3cc(Cl)c(OC)cc3OC)c3ccccc3c2=O)cc1	-1.5%	?	-12.5%	-7.5%	-6.5%	/
CCOc1ccc(NC(=O)c2ccccc2CO)cc1	16.9µM*	?	?	?	?	12.2%
CC(=O)Nc1ccc(-c2cc(C(=O)O)c3cc4ccccc4cc3n2)cc1	/	/	/	/	/	0.3%[9.22 µM]
CC(C)(C)C(=O)Nc1cccc(-c2cn3cccnc3n2)c1	-3.0%	/	/	/	/	/
C/C(=N/NC(=O)c1cccs1)c1cccc(N)c1	19µM*	?	?	?	?	/
O=C(O)c1cccc(Nc2ccnc(Nc3cccc(C(=O)O)c3)n2)c1	6.01µM*	22.5%	?	?	?	/
N=C(N)SCCc1ccncc1	/	/	/	/	/	1.7%[9.22 µM]
SMILES	FLuc counter	ELG1 DNA repair	NPC1 promoter act	ELG1 genotox	Rab9 prom act	SMN2 splice enh
CCN(C(=O)c1cccc(Br)c1)c1ccccc1	0.3%	-6.7%	-2.3%	2.0%	2.3%	-1.1%
CN(CC(O)CON=C1c2ccccc2-c2ccccc21)S(=O)(=O)c1ccc(Br)cc1 (stereo unspecified)	-2.6%	20.6µM*	0.3%	-12.0%	-0.5%	-15.1%
C/C(=N\NC(=O)c1c(C)nc2ccccn12)c1ccco1	?	?	?	?	2.51µM*	10µM*
COc1ccc(NC(=O)COC(=O)C2CC3C=CC2C3)cc1 (stereo unspecified)	16.9µM*	?	4.1%	5.2%	3.4%	-1.2%
O=C(COc1ccc2ccc(=O)oc2c1)Nc1nccs1	15.1µM*	?	2.24µM*	?	2.82µM*	/
CCN(CCCNC(=O)CNC(=O)c1nn(-c2ccc(OC)cc2)c(=O)c2ccccc12)c1cccc(C)c1	-2.2%	-23.6%	-6.6%	-16.3%	4.0%	/
O=C(CCc1ccccc1)Nc1nc2c(F)cc(F)cc2s1	16.9µM*	?	?	14.1%	16.7%	/
CC(C)c1ccc(NC(=O)c2cccc(NC3=NC4CS(=O)(=O)CC4S3)c2)cc1 (stereo unspecified)	6.01µM*	?	20.2%	10.7%	2.8%	/
CCOC(=O)c1c(C)oc2nc(C)nc(N3CCN(c4ccccc4F)CC3)c12	-5.6%	/	/	/	/	/
CCCC#Cc1ccc2c(c1)COc1c3ccccc3nn1-2	1.51µM*	?	0.891µM*	?	0.562µM*	/
Cc1ccc(-c2cc(C(=O)N/N=C/c3c[nH]c4ccccc34)[nH]n2)cc1	10.7µM*	-7.7%	-19.1%	-1.3%	-16.8%	-6.0%
COc1ccc(/C=N/NC(=O)c2ccco2)cc1OCc1ccccc1	-12.3%	-12.7%	0.2%	-1.3%	-4.3%	/
Cc1cc(N/N=C/c2cccc([N+](=O)[O-])c2)nc(-n2nc(C)cc2C)n1	-1.9%	-7.0%	-0.4%	6.1%	-13.1%	/
Cc1ccc(-c2csc(NC(=O)N3CCOCC3)n2)cc1	26.9µM*	3.5%	5.2%	?	15.5%	-24.6%
O=C(CN1C(=O)COc2ccc(Cl)cc21)Nc1cccc(C(=O)O)c1	-13.9%	/	/	/	/	4.6%
O=c1[nH]cnc2cc(-c3ccc(Br)cc3)sc12	7.57µM*	?	2.51µM*	?	2.82µM*	/
CCCc1c(-c2ccc(O)cc2)nn(-c2ccc(O)cc2)c1-c1ccc(O)cc1	2.8%	-18.3%	-7.1%[46.1 µM]	-7.0%	-11.7%[46.1 µM]	-18.5%
COc1ccc(CC(=O)N2CCc3cc(OC)c(OC)cc3C2COc2ccc(OC)cc2)cc1 (stereo unspecified)	3.7%	/	/	/	/	/
O=C(NC1CCC(O)CC1)C1CCN(S(=O)(=O)c2c(Cl)cccc2Cl)CC1 (stereo unspecified)	-1.5%	13.6%	0.5%	-1.3%	0.6%	/
Cc1csc(NC(=O)Nc2ccc(Cl)cc2)n1	?	?	26.3%	?	?	-4.9%
COc1ccc(S(=O)(=O)N(Cc2ccccc2)Cc2nc3ccccc3c(=O)[nH]2)cc1	2.4%	?	-2.1%	-4.3%	-0.7%	7.8%
